This note sets out measurements from PubChem BioAssay (NCI).

Test systems include SK-MEL-2 melanoma; EKVX NSCLC; SN12C renal; UO-31 renal; ACHN renal; CAKI-1 renal; A498 renal; CCRF-CEM leukemia; MOLT-4 leukemia; RPMI-8226 leukemia; OVCAR-8 ovarian; OVCAR-5 ovarian; OVCAR-4 ovarian; SK-OV-3 ovarian; IGROV1 ovarian; OVCAR-3 ovarian; HS 578T breast; NCI/ADR-RES ovarian; TK-10 renal; SR leukemia.
Test in all cases: NCI-60 one-dose screen, 48 h (100 = growth as untreated, 0 = no growth, -100 = all killed)
What all share (conditions): 10 µM unless noted

The panel holds about 83,000 compounds, 20% with a hit somewhere; the sample as a whole holds those more often.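 Compound tested at a single concentration for 48 hours in 96-well plates; a percent growth value below 10 was scored as active.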 Values without a mark were called inactive. Active and inactive are the calls of the source.

For the compound `Clc1cccc(Cl)c1C(Nc1nc2ccccc2s1)Nc1nc2ccccc2s1`, the growth in the assay on SK-MEL-2 melanoma is 76%; in the assay on EKVX NSCLC, 97.1%; in the assay on SN12C renal, 108%; with UO-31 renal it was 75%; with ACHN renal it was 89.3%; with CAKI-1 renal it was 108%. The growth with A498 renal is 112%; with CCRF-CEM leukemia it was 81.7%; in the assay with MOLT-4 leukemia, 89.5%; with RPMI-8226 leukemia, 5.02% (active); in the assay on OVCAR-8 ovarian it was 108%; in the assay on OVCAR-5 ovarian, 90.3%. Also, the growth with OVCAR-4 ovarian was 84.6%; with SK-OV-3 ovarian, 94.2%; in the assay with IGROV1 ovarian it was -15.1% (active); in the assay with OVCAR-3 ovarian, 114%; in the assay on HS 578T breast, 106%; in the assay on NCI/ADR-RES ovarian, 108%.

As for `COc1ccc(NC(=O)CSc2nc(C)c(C(C)=O)n2-c2ccc([N+](=O)[O-])cc2)cc1`, the growth is 89.3% in the assay on SK-MEL-2 melanoma; 88.1% with EKVX NSCLC; 94.7% in the assay with SN12C renal; 83.6% in the assay on UO-31 renal; 96.9% in the assay on TK-10 renal; 99.6% in the assay with CAKI-1 renal. Besides, the growth is 58.1% in the assay on A498 renal; 111% with CCRF-CEM leukemia; 92.2% in the assay with MOLT-4 leukemia; 102% with RPMI-8226 leukemia; 96.4% in the assay on OVCAR-8 ovarian; 89.8% in the assay with OVCAR-5 ovarian. Moreover, the growth is 102% in the assay with OVCAR-4 ovarian; 95.8% with IGROV1 ovarian; 119% in the assay with OVCAR-3 ovarian; 94.9% in the assay with HS 578T breast; 86% with NCI/ADR-RES ovarian.

On to `C=CCn1c(C)nc2cc(Nc3nc(N4CCCC4)nc4ccccc34)ccc21`, for which the growth in the assay with SK-MEL-2 melanoma is 109%; in the assay on EKVX NSCLC it was 97.7%; with SN12C renal it was 90.3%; with UO-31 renal, 68.1%; in the assay with TK-10 renal it was 108%; in the assay with CAKI-1 renal, 84.9%. In addition, the growth in the assay on A498 renal was 71.4%; in the assay on MOLT-4 leukemia, 49.9%; with SR leukemia, 5.75% (active); with RPMI-8226 leukemia it was 55%; in the assay with OVCAR-8 ovarian, 84.1%; in the assay on OVCAR-5 ovarian, 123%. Moreover, the growth was 91.3% in the assay on OVCAR-4 ovarian; 123% with SK-OV-3 ovarian; 95.4% in the assay on IGROV1 ovarian; 105% with OVCAR-3 ovarian; 86.8% with HS 578T breast; 83.3% in the assay with NCI/ADR-RES ovarian.

In the case of `CCCCCCCCn1ccc2cc(NC(=O)Cn3cc(CN4CCCC4)nn3)ccc21`, the growth in the assay with SK-MEL-2 melanoma is 68.6%; in the assay with EKVX NSCLC, 88.8%; in the assay on SN12C renal, 44.4%; with UO-31 renal it was 6.9% (active); in the assay on TK-10 renal, 89.9%; in the assay with CAKI-1 renal, 8.76% (active). Further, the growth in the assay on A498 renal is 87.2%; in the assay with MOLT-4 leukemia, 32.8%; in the assay with SR leukemia, 19.2%; with RPMI-8226 leukemia, -66% (active); with OVCAR-5 ovarian, 88.4%; with OVCAR-4 ovarian, 76.2%. The growth was 87.2% with SK-OV-3 ovarian; 76% in the assay on IGROV1 ovarian; 51.9% in the assay with OVCAR-3 ovarian; 76.8% in the assay with HS 578T breast; 92.7% in the assay on NCI/ADR-RES ovarian.

Regarding `O=C(Nc1ccccc1)Nc1cccc(Oc2nnc(Cl)c3ccccc23)c1`, the growth with SK-MEL-2 melanoma is 9.53% (active); in the assay on EKVX NSCLC, 30%; with SN12C renal it was 53.7%; in the assay on UO-31 renal, 34.9%; in the assay with ACHN renal, 33.9%; with CAKI-1 renal it was 84.4%. Besides, the growth in the assay with A498 renal is 49.2%; in the assay with CCRF-CEM leukemia, 47.6%; in the assay on SR leukemia it was 18%; in the assay with RPMI-8226 leukemia, 35.1%; in the assay with OVCAR-8 ovarian, 15.5%; in the assay on OVCAR-5 ovarian, 86.3%. The growth in the assay on SK-OV-3 ovarian is -0.5% (active); with IGROV1 ovarian, 37.2%; in the assay with OVCAR-3 ovarian, 25.4%; in the assay on HS 578T breast, 1.19% (active); in the assay with NCI/ADR-RES ovarian, 16.9%.

Regarding `CC(=O)N1N=C(c2ccc(Nc3nc(Nc4ccc(F)cc4)nc(Nc4ccc(F)cc4)n3)cc2)CC1c1cccc([N+](=O)[O-])c1` (stereo not drawn), the growth is 62.5% with SK-MEL-2 melanoma; 90.2% with EKVX NSCLC; 98.1% in the assay on SN12C renal; 73% in the assay on UO-31 renal; 124% in the assay with CAKI-1 renal; 78.9% in the assay with A498 renal. The growth in the assay with MOLT-4 leukemia is 8.35% (active); in the assay on SR leukemia it was 22.4%; in the assay on RPMI-8226 leukemia, 19.8%; in the assay with OVCAR-8 ovarian it was 91.6%; in the assay on OVCAR-5 ovarian, 75.5%; with OVCAR-4 ovarian it was 47.8%. Further, the growth was 110% in the assay on SK-OV-3 ovarian, 76.9% in the assay with IGROV1 ovarian, 235% in the assay with OVCAR-3 ovarian and 67.2% with NCI/ADR-RES ovarian.

As to `N#Cc1nc2c(S(=O)(=O)c3ccc(Cl)cc3)c(N)n(Nc3cccc(Cl)c3)c2nc1C#N`, the growth was 121% in the assay with SK-MEL-2 melanoma; 33.3% in the assay on EKVX NSCLC; 56.8% in the assay on SN12C renal; 63% in the assay with UO-31 renal; 67.7% in the assay with ACHN renal; 88.5% in the assay on CAKI-1 renal. Also, the growth with A498 renal is 49.2%; in the assay on MOLT-4 leukemia, 49.5%; in the assay with SR leukemia, -6.78% (active); with RPMI-8226 leukemia, 3.39% (active); in the assay on OVCAR-8 ovarian it was 24%; in the assay with OVCAR-5 ovarian, 68.4%. For the same compound, the growth is 42.6% in the assay with OVCAR-4 ovarian; 50.2% in the assay with SK-OV-3 ovarian; 59.4% with OVCAR-3 ovarian; 31.2% in the assay on HS 578T breast; 79.6% in the assay on NCI/ADR-RES ovarian.

Turning to `Nc1nc(N)c2c(n1)NC(c1ccccc1)C1CCc3ccccc3C1=N2` (stereo not drawn), the growth in the assay with SK-MEL-2 melanoma is 86.6%; in the assay with EKVX NSCLC it was 39.2%; with SN12C renal it was 66%; in the assay on UO-31 renal it was 55.9%; in the assay on ACHN renal, 39.3%; in the assay on CAKI-1 renal it was 34.1%. Further, the growth in the assay on A498 renal was 42.5%; in the assay on MOLT-4 leukemia it was 15.1%; in the assay with SR leukemia, 19.3%; with RPMI-8226 leukemia it was 24.5%; in the assay on OVCAR-8 ovarian, 64.9%; in the assay with OVCAR-5 ovarian, 112%. The growth is 27.3% with OVCAR-4 ovarian; 57.9% with SK-OV-3 ovarian; 92.2% in the assay on IGROV1 ovarian; 38.4% with OVCAR-3 ovarian; 23.9% with NCI/ADR-RES ovarian.

For the compound `c1coc(-c2c3ccc(=[N+]4CCCCC4)cc-3oc3cc(N4CCCCC4)ccc23)c1`, the growth was -80.4% (active) in the assay with SK-MEL-2 melanoma; -66.5% (active) with EKVX NSCLC; -75.4% (active) in the assay with SN12C renal; -84.6% (active) in the assay with UO-31 renal; -82.9% (active) with CAKI-1 renal; -66.3% (active) with A498 renal. The growth in the assay on CCRF-CEM leukemia was -50.1% (active); in the assay on MOLT-4 leukemia, -43% (active); with RPMI-8226 leukemia, -42.7% (active); in the assay with OVCAR-8 ovarian, -61% (active); in the assay on OVCAR-5 ovarian, -91.8% (active); in the assay with SK-OV-3 ovarian, -95.2% (active). In addition, the growth with IGROV1 ovarian was -67.5% (active); in the assay on OVCAR-3 ovarian, -99.2% (active); in the assay with HS 578T breast, -35.6% (active); with NCI/ADR-RES ovarian, -60.2% (active).
